This is a sample that favours compounds with a hit; in the whole collection about 6.7% have one here.
BoNT A protease: BoNT/A light chain protease inhibitors, primary screen, biochemical, flow cytometry, MLPCN library; Botulinum neurotoxin type A light chain protease (Clostridium botulinum A str. ATCC 3502); multiplex microsphere protease substrate cleavage; inhibition, % at 10 µM; 360,000 tested, 0.17% active; AID 588499, 2011; in the data active means inhibition above about 30%; inconclusive means no clear call, values can overlap the other calls; further: plate controls were buffer without enzyme for full effect and enzyme alone for no effect
GDH-TPI counter: GDH-TPI coupling enzyme inhibitors, primary screen, artefact control for M. tuberculosis FBA inhibitor project, biochemical, absorbance, full deck; GDH-TPI coupled enzyme counterscreen, NADH absorbance; inhibition, % at 4.8 µM; 360,000 tested, 1.2% active; AID 588335, 2011; in the data active means inhibition above about 30%;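 further: 0% = DMSO wells and 100% = wells lacking the enzyme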
Anthrax LF prot: Bacillus anthracis LF protease inhibitors, primary screen, biochemical, multiplex microsphere, MLPCN library; inhibition, % at 10 µM; 360,000 tested, 0.12% active; AID 588501, 2011; multiplex microsphere protease cleavage assay; in the data active means inhibition above about 30%; inconclusive means no clear call, values can overlap the other calls; further: plate controls were buffer without enzyme for full effect and enzyme alone for no effect
Target sequence (P15917 whole entry, looked up): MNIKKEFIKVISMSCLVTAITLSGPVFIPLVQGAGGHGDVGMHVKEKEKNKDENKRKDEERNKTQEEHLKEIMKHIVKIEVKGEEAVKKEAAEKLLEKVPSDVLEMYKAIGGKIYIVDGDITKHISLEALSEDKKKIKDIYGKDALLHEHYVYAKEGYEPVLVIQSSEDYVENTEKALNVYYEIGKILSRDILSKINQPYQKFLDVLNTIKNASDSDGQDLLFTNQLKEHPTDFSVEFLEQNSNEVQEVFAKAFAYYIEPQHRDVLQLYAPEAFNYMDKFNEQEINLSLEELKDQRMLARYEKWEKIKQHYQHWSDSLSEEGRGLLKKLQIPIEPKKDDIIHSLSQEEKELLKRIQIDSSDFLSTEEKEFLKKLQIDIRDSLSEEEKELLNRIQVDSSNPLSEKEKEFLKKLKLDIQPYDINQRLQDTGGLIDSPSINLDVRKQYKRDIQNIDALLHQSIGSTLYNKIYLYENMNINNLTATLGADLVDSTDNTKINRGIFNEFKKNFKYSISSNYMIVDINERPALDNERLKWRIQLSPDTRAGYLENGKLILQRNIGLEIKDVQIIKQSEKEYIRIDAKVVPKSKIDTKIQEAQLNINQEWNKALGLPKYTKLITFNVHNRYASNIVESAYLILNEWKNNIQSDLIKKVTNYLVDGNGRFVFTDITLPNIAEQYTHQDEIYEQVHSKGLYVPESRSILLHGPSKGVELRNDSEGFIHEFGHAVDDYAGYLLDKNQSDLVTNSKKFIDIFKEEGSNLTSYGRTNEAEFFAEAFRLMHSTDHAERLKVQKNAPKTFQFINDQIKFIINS
BoNT F protease: BoNT/F light chain protease inhibitors, primary screen, biochemical, flow cytometry, MLPCN library. Botulinum neurotoxin type F light chain protease (Clostridium botulinum). Multiplex microsphere protease cleavage assay. 360,000 tested, 0.22% active. inhibition, % at 10 µM; in the data active means inhibition above about 35%, passing the limit was not always enough; inconclusive means no clear call, values can overlap the other calls; further: plate controls were buffer without enzyme for full effect and enzyme alone for no effect
FBA Mtb inh: Mtb FBA enzyme inhibitors, primary screen, biochemical, fluorescence, strain H37Rv; purified M. tuberculosis FBA, fluorescence read-out; inhibition, % at 1 µM; 360,000 tested, 2.3% active; AID 588726, 2011; in the data active means inhibition above about 27%;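 further: 0% = vehicle and 100% = reference inhibitor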
Bead autofluor: flagged as autofluorescent in microsphere protease counterscreen | compound autofluorescence counterscreen, microsphere flow cytometry; active compounds read high | fluorescence intensity (no concentration beside the values) | AID 624483 | 360,000 tested, 3.1% active; in the data active means fluorescence intensity above about 16000; inconclusive means no clear call, values can overlap the other calls
BoNTA LC inh 1: BoNT/A light chain protease inhibitors, confirmation, biochemical, flow cytometry, cherry pick 1 | multiplex microsphere protease assay | shares compounds with BoNT F protease | 720 tested, 3% active | AID 602139, 2011 | inhibition, % at 10 µM; in the data active means inhibition above about 32%
BoNT-F LC CP1: BoNT/F light chain protease inhibitors, confirmation, biochemical, flow cytometry, cherry pick 1; inhibition, % at 10 µM; shares compounds with BoNT F protease; 720 tested, under 10 active; multiplex microsphere protease cleavage assay
Anthrax LF CP1: Bacillus anthracis LF protease inhibitors, confirmation, biochemical, multiplex microsphere, cherry pick 1; shares compounds with BoNT F protease; multiplex microsphere protease cleavage assay; inhibition, % at 10 µM; 720 tested, under 10 active; AID 602142, 2011
* hit, by the source's call; ? = inconclusive; · = no result given. Unless noted, how the calls were made is not given here.

SMILES	BoNT A protease	GDH-TPI counter	Anthrax LF prot	BoNT F protease	FBA Mtb inh	Bead autofluor	BoNTA LC inh 1	BoNT-F LC CP1	Anthrax LF CP1
COc1ccc(CC(=O)NCc2ccc3c(c2)cc(C)n3C)cc1	91*	7	-15	-53	-1	1840	1	-5	-3
COc1cccc(C(=O)NCc2ccc3c(c2)cc(C)n3C)c1	75*	3	-50	-83	5	1285	3	-3	-1
Cc1nn(CC(=O)Nc2ccc3c(c2)CCC3)c(C)c1[N+](=O)[O-]	0	6	-6	-3	2	3923	·	·	·
O=C1c2ccccc2C(=O)N1CCn1ccnc1	0	2	14	41*	0	3914	0	0	1
Cc1ccccc1NS(=O)(=O)c1cccc(C(=O)Nc2cccc(C(=O)O)c2)c1	-2	-1	5	?	1	4073	-1	-4	-1
COc1ccc(Cn2nnnc2CN(Cc2cc3cc(C)ccc3[nH]c2=O)C2CCCC2)cc1	-2	16	-2	-12	12	6748	·	·	·
CC(C)CNS(=O)(=O)c1ccc(CCC(=O)NC2CCCCC2)cc1	-1	-2	59*	11	1	3071	-1	-5	-1
COc1ccc(CNC(=O)C2CCN(C(=O)c3ccc(-c4ccccc4)cc3)CC2)cc1	-1	3	32*	-21	4	3412	0	-5	0
COc1ccc(C(=O)NCCCc2nc3ccccc3n2Cc2cc(C)ccc2C)cc1OC	0	-11	-15	-3	2	6399	·	·	·
FC(F)(F)c1ccc(CNCCc2ccc3c(c2)OCO3)cc1	5	1	2	71*	4	3048	1	-6	1
O=C(COc1ccccc1)NCc1n[nH]c(=S)n1-c1ccccc1	7	-5	1	47*	4	4390	1	0	0
Nc1ccc(S(=O)(=O)Nc2nccc(/C=C/c3ccc(Cl)cc3Cl)n2)cc1	0	27	-1	3	-3	4725	·	·	·
Cc1cc2ccccc2n1CCNC(=O)c1ccccc1	?	11	?	?	2	1420	24	-6	17
Cc1cc(-c2c(C(=O)N3CCOCC3)c(C)nn2-c2ccccc2)no1	2	10	34*	?	2	3397	-6	-14	-1
Cc1cccc(NC(=O)c2cccc(S(=O)(=O)Nc3ccccc3C(=O)O)c2)c1	-3	3	-7	-48	5	3303	1	-6	-2
Cc1cc2cc(CNC(=O)Nc3ccccc3)ccc2[nH]1	55*	4	-84	-117	-2	3218	6	-46	-8
CCOc1ccc(-c2nnc(NC(=O)Cc3ccc(OC)cc3)o2)cc1	1	2	2	3	3	5671	·	·	·
CN(Cc1nc(-c2cnccn2)no1)CC1CCN(Cc2ccccc2)CC1	0	8	-8	-7	0	4808	·	·	·
c1ccc2c(C3=NNC(=NC4CC4)SC3)c[nH]c2c1	41*	27	12	-10	3	4586	7	-19	9
COc1ccc(C)cc1N(CC(=O)N1CCOCC1)S(C)(=O)=O	-3	5	14	36*	1	4074	0	0	-5
O=C(O)c1ccc(NS(=O)(=O)c2cccc(C(=O)Nc3ccc(Br)cc3)c2)cc1	-2	-4	31*	?	-3	4139	-1	0	1
O=C(O)C1C2C=CC(C2)C1C(=O)N1CCc2ccccc21 (stereo unspecified)	4	-12	6	39*	-1	3667	-2	-8	-1
C=CCNC(=O)c1onc(CSc2ccncc2)c1C(=O)NCC=C	0	10	-2	-10	3	3788	·	·	·
NC(=S)N/N=C/c1cccc(Br)c1	-1	10	2	-7	-3	5317	·	·	·
O=C(Nc1ccccc1C(=O)O)c1cc(S(=O)(=O)Nc2cccc(F)c2)ccc1Cl	-2	-6	2	?	1	4123	0	-3	5
SMILES	BoNT A protease	GDH-TPI counter	Anthrax LF prot	BoNT F protease	FBA Mtb inh	Bead autofluor	BoNTA LC inh 1	BoNT-F LC CP1	Anthrax LF CP1
CCCCOc1ccc(C(=O)CCN2CCOCC2)cc1	1	4	-4	6	0	4576	2	0	-1
COc1ccc(/C=C/C(=O)N2CCNC(=O)C2)c(OC)c1	0	10	-3	2	6	3284	·	·	·
COc1ccc(Cl)cc1NC(=O)C1CC(c2c(F)cccc2Cl)=NO1 (stereo unspecified)	1	-3	-4	37*	0	3506	0	-5	-1
CCOC(=O)C1=C(CC)OC(N)=C(C#N)C1c1ccsc1 (stereo unspecified)	0	0	-2	5	-2	2439	·	·	·
Cc1ccc(Cl)cc1NC(=O)C(=O)N1CCCCC1	-1	5	0	-4	0	2639	·	·	·
CN1CCN(CC(=O)Nc2nnc(-c3cccs3)s2)CC1	3	16	0	36*	12	2108	-1	-5	0
Cc1cc(=O)oc2cc(OCC(=O)N3CCC(O)CC3)c(Cl)cc12	-1	10	-4	4	14	5709	·	·	·
Cc1c(C(=O)NCc2ccccc2F)oc2ccccc12	0	2	5	3	2	6288	·	·	·
CCC(CC)C(=O)NCc1ccc2c(c1)cc(C)n2C	32*	4	-1	-37	2	3772	2	-5	-2
Cc1ccc(C(=O)Nc2ccccc2C(=O)O)cc1S(=O)(=O)Nc1ccccc1	·	13	·	·	2	·	0	-2	-5
CCCCN(C(=O)c1cc(Cl)nc2ccccc12)c1c(N)n(CCC)c(=O)[nH]c1=O	0	13	-2	4	3	2743	·	·	·
